The supplement of paper PMC10681739
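Also: Full-length recombinant human ETS1 or RUNX1 bound to double-stranded 36-bp genomic probes on microarrays, detected by protein-specific primary antibody and Alexa488 secondary, spot fluorescence as median of four replicate spots.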

Each sequence was assayed against RUNX1 (UniProt Q01196) (assay: RUNX1 binding intensity (PBM fluorescence) in presence of ETS1, normalised to RUNX1-only experiment (arbitrary fluorescence units); higher = stronger binding). Conditions: RUNX1 concentration 2 nM; ETS1 concentration 25 nM.
Sequence of RUNX1 (Q01196 whole entry): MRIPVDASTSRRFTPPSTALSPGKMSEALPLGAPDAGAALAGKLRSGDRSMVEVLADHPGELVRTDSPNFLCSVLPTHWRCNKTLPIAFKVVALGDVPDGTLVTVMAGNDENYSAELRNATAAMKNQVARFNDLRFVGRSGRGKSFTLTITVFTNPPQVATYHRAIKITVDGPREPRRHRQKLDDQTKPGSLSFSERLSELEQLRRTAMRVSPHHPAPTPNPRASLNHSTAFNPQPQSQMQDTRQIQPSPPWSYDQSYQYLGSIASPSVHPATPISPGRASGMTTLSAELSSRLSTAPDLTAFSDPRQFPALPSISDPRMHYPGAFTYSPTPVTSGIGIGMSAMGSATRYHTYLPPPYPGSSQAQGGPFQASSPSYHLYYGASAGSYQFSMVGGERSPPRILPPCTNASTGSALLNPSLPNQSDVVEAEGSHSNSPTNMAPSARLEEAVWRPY
Description: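 Cooperative gcPBM on 36-bp genomic probes with neighbouring ETS1 and RUNX1 sites. Recombinant human RUNX1 (2 nM) was incubated alone or with ETS1 (25 nM) and detected with anti-RUNX1 antibody plus Alexa488 secondary. Values are medians over 4 replicate spots; the RUNX1+ETS1 data were normalised to the RUNX1-only data. The probes sit in constant array flanks that are not printed.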
GCCATGGCCACTTCCTGCTTGTAACCACAGCCCAGA showed an RUNX1 binding intensity of 5520.
GGAGCATCCCGGAAGTCGTCACTGCGGCCGCTCCCG was tested, and the RUNX1 binding intensity was 1770.
For GTGGGGCAGGATGTGCTTGCCTGGCTGCGGTTGGAC, the RUNX1 binding intensity was 2230.
Work on CTAGCTGTGGACAGGAAACGAGTGGTTTTTGTGATC yielded an RUNX1 binding intensity of 1400.
In the case of TGTCAGCTGCGTTTCCGCGGTCGCGGGTGAGTGTGC, the RUNX1 binding intensity is reported as 1360.
In the case of TGGTTTCCGGGCTGGGGTTAGAATAGGCCACAAGGT, the RUNX1 binding intensity is reported as 1740.
CTGTCTGCTTCCCGTGGCCAGCCCTGACCGCGGCCC gave an RUNX1 binding intensity of 1430.
With GCCGTGGGTACGACCGGAAGCCGCAGGTGGGTGAAG the RUNX1 binding intensity was 1540.
Work on ACACCTCAGGAAGTGGCAGAGACCACAACAAGTCAG yielded an RUNX1 binding intensity of 1620.
With CACCTCACAGCCCGGATACAAACCGCCTACCCGCCC the RUNX1 binding intensity was 1230.
Sequence CACCCATAGCACCCCGGAAACCACCTCCACCACCTG has an RUNX1 binding intensity of 2020.
With AGGTTCGTGGCAGGAAAGTTTGTGGCAGCAAAGCCT the RUNX1 binding intensity was 1100.
Work on GCCGGTGAGGGCGGAAGTGGTAAGACTGACGTGTCC yielded an RUNX1 binding intensity of 2490.
Sequence GCCGCCGTTTCCTGATTGGTTGTGGGTGGCTACCTC has an RUNX1 binding intensity of 1660.
Sequence AGCTTGACGAAGGCTTCCTGTGGTTTGGGTTGATGT has an RUNX1 binding intensity of 1530.
Work on CATAGACCGGATGCCTCGTCAACCACAGAAACCAAT yielded an RUNX1 binding intensity of 2940.
Work on CAGGAGCAGTGTAGAGGAAGTGGTTTCCATCACGGA yielded an RUNX1 binding intensity of 1410.
ATAGAAACTACAGGAAATACTGTGGTCAGGTTTTGA showed an RUNX1 binding intensity of 1380.
For GTGGGGAGAGGCAGGAAACCGCTGCCGCCGACGGGG, the RUNX1 binding intensity was 1030.
For TGGCTGTGTCCCGGAAGTGGTCATAAGCTGGGTCCC, the RUNX1 binding intensity was 2470.
ATCAGTCAACTTCCCCCACTCCCTCCCACAAAGAAA gave an RUNX1 binding intensity of 1300.
In the case of CGTGTGGGAGGCCGGAAGTTGCGGCTTCATTACTCG, the RUNX1 binding intensity is reported as 2710.
TTTGTTGTTCCGGGTGCGAGGCGGCCGCAGCTTCCA gave an RUNX1 binding intensity of 1180.
Sequence CCACCATCTTTCCGGCTCCCTCGCGACCACCACGAC has an RUNX1 binding intensity of 1970.
In the case of GTGCCTTTTCATGTGGGATGTGGCTTCAAGGAGACC, the RUNX1 binding intensity is reported as 822.
In the case of TCTCTATGGTTTCCGTTGGGTGTGTGGTTTTTTTGT, the RUNX1 binding intensity is reported as 2050.
For GTGTGCGTGAGAAGAGGAAGTGGTTAGGAAGACACA, the RUNX1 binding intensity was 1900.
In the case of GAAATGAAGGCCGGATGTCAGTAACCACAAACGAGC, the RUNX1 binding intensity is reported as 11000.
With TGCGCCGGGAGGAAGGGCTCCAAAACCACAGGGCGG the RUNX1 binding intensity was 927.
CCCAGGGCAGGAAGGGCCAAACCGCTACTGCCACTG showed an RUNX1 binding intensity of 908.
Work on GGAGGGGAGCAGGAAGCTGAGGTTTTGTGAGTCAGA yielded an RUNX1 binding intensity of 1070.
CCGGGAAGGCGGAAGCAGCAGAGACGCCGCAAGGCC showed an RUNX1 binding intensity of 980.
CTCTCCACCTCCTTCCGACCAGGACCGCACCCCCCC gave an RUNX1 binding intensity of 1650.
Work on CCCCACATCCGGGGGCCGGGGCCGGGCTGTGGGCTT yielded an RUNX1 binding intensity of 2140.
CTCCATCTGCCCGGAAAACCGCAGCCGCCCCAACCT showed an RUNX1 binding intensity of 34700.
With ACATTTCCTTTTGGTATTTAAAGTAACCACACAGAA the RUNX1 binding intensity was 2120.
AGTCTCGTTTCCTGTGCGCTGTGGCCACCTGGCAGC showed an RUNX1 binding intensity of 1790.
Work on GCTTCTGAGGAAGTGCGTTCTGTGGGTAGGTGGAGT yielded an RUNX1 binding intensity of 918.
For CGGGAACACCCACTTCCGCCACAGACCTGCTCAAAA, the RUNX1 binding intensity was 3820.
GTCCCCGTAACAGGATGTGGTGAGCTGTTATACCAC showed an RUNX1 binding intensity of 4520.
